G9a block – blocks human histone lysine methyltransferase G9a | Q96KQ7 | G9a H3K9 monomethylation, AlphaScreen, 2 h | Potency, µM (highest dose often 102 µM), inactives show at the highest dose activity, negative = inhibition, actives largely listed as inhibitors | 350,000 compounds, 8.8% hits | AID 504332; further: on the % scale 0 is the no-effect control and ±100 the full control effect; nearly all actives have a fitted effect of over 75% in size
Target sequence (Q96KQ7 913-1193 limits assumed): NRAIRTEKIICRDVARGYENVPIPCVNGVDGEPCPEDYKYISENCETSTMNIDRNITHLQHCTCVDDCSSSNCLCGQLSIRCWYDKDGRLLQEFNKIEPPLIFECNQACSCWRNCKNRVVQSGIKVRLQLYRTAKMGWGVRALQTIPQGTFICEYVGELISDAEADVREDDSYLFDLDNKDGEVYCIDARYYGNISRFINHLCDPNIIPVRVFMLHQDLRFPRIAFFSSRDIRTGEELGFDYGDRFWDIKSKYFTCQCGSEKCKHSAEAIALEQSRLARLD
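Compounds were preincubated with 20 nM G9a for 15 min, after which biotinylated H3K9 peptide (500 nM) and SAM (20 uM) started a 2 h room-temperature reaction. Monomethylated product was quantified by antibody-based AlphaScreen chemiluminescence.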
Sfp PPTase inh – blocks B. subtilis Sfp PPTase activity | Q9F4F7 | Biochemical Sfp PPTase activity, qHTS | Potency, µM, for inactives: largest response in the series, negative = inhibition, actives largely listed as inhibitors | 310,000 compounds, 3.5% hits;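 further: the enzyme is Sfp with the accession as filed and its product quenches rhodamine fluorescence; 0% = enzyme reaction without inhibitor and -100% = no enzyme wells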
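After 15 min at room temperature with compound, 15 nM Sfp received 5 uM rhodamine-CoA plus 12.5 uM BHQ-2-ybbR (50 mM Hepes pH 7.6, 10 mM MgCl2). Rate came from the fluorescence difference over 30 min, ex 525/em 598 nm.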
BAZ2B inh – blocks human BAZ2B; Q9UIF8; AlphaScreen BAZ2B-H3K14Ac peptide displacement; Potency, µM (top dose mostly 114 µM), inactives show at the highest dose activity change, negative = inhibition, actives largely listed as inhibitors; 360,000 compounds, 4.4% hits; AID 504333; further: on the % scale 0 is the no-effect control and ±100 the full control effect; nearly all actives have a fitted effect of over 60% in size
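BAZ2B (50 nM) with biotin-H3(5-23)K14Ac peptide (50 nM) in PBS pH 7.4, 0.01% Tween-20, preformed 30 min, then compound 30 min at room temperature; top concentration 110uM. AlphaScreen streptavidin donor/nickel chelate acceptor beads (10 ug/mL final), 20 min dark, signal read.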
HP1b chromo inh – blocks HP1-beta chromodomain binding to methylated histone tails; P83916; AlphaScreen HP1-beta / biotin-H3K9me3 peptide binding; Potency, µM (doses to about 114 µM), for inactives: at the top dose activity change, negative = inhibition, actives largely listed as inhibitors; 390,000 compounds, 0.56% hits; further: nearly all actives have a fitted effect of over 70% in size
Target sequence (P83916 whole entry, looked up): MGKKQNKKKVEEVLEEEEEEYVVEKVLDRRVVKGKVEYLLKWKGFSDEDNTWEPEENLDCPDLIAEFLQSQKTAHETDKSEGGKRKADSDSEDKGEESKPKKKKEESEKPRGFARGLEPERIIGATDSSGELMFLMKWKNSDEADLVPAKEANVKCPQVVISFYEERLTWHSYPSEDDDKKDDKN
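HP1-beta protein (50 nM final) preincubated 30 min at room temperature with biotinylated H3(1-18)K9me3 peptide (50 nM) in PBS pH 7.4, 0.01% Tween-20, then compound added for 30 min. AlphaScreen streptavidin donor/nickel chelate acceptor beads (10 ug/mL final), 30 min dark, luminescence read.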
12-LOX inh – inhibitors of human 12S-lipoxygenase ALOX12. P18054. purified 12hLO, xylenol orange hydroperoxide absorbance. Potency, µM (titrated, usually from 108 µM), for inactives: at the highest dose activity change, negative = inhibition, actives largely listed as inhibitors. 580,000 compounds, 1.1% hits; further: on the % scale 0 is the no-effect control and ±100 the full control effect
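Hydroperoxide product was detected by ferrous iron/xylenol orange as the 573 to 405 nm absorbance ratio. Arachidonic acid at 40 uM (final) was turned over for 30 min at room temperature by 150 nM human 12hLO, pH 7.0 Hepes buffer, after 15 min compound preincubation.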
JMJD2A Tudor – blocks the human JMJD2A Tudor domain. O75164. AlphaScreen JMJD2A-Tudor / H3K4me3 peptide binding. Potency, µM (series often up to 114 µM), without a hit: at the highest dose activity change, negative = inhibition, actives largely listed as inhibitors. 390,000 compounds, 4.4% hits. AID 504339; further: on the % scale 0 is the no-effect control and ±100 the full control effect; nearly all actives have a fitted effect of over 50% in size
The depositor's hits bear a star; ? = inconclusive; / = not tested or not shown; ! = not confirmed by another sample; [ ] = remark or other dose. Shown are actives, neighbours in structure and some others; about 8.7% of the full set was active somewhere. The call rests on the fitted dose curve; in most records, active means well fitted curve in the direction sought with a large enough effect; inconclusive means small, poorly fitted or top-dose-only effect, or another doubt; inactive means no such curve, though single readings can be large; an effect the other way counts as inactive or inconclusive. Potency means the concentration at half of the fitted maximal effect.

SMILES | G9a block | Sfp PPTase inh | BAZ2B inh | HP1b chromo inh | 12-LOX inh | JMJD2A Tudor
O=C(OCc1nc2ccccc2o1)c1cccc(S(=O)(=O)NCc2ccccc2)c1 | / | / | / | / | -12% | /
Cc1ccc(S(=O)(=O)NCC(=O)OCC(=O)NCc2ccc3c(c2)OCO3)cc1 | 56µM* | / | 12% | -3% | -5% | -16%
Cc1ccc(/C=N/NC(=O)c2cc3c(ccc4ccccc43)o2)o1 | -6% | 12% | -16% | 40% | ? | -11%
COc1ccc(Cl)cc1N/C(N)=N/c1nc(C)cc(=O)[nH]1 | 20µM* | -13% | -12% | 24% | 8% | ?
O=C(c1ccc(C(F)(F)F)cc1)N1CCC2(CC1)CNc1ccccc1[S+](=O)([O-])N2 | / | / | / | / | 45% | /
Cc1ccc(C)c(C(=O)COC(=O)CNS(=O)(=O)c2ccccc2)c1 | 71µM* | 5% | 4% | 1% | ? | -14%
Cc1ccc(S(=O)(=O)N/N=C/c2cccc(OC3CSC3)c2)cc1 | 8.9µM* | -2% | -5% | 15% | ? | -23%
COc1cc(C(=O)NCC(c2cccnc2)N2CCc3ccccc32)cc(OC)c1OC (stereo not drawn) | -5%[59 µM] | / | 5% | 19% | 3% | -8%
COc1ccc(C(=O)NCc2nnc(SCC(=O)c3ccccc3)n2C)cc1OC | 56µM* | / | 7% | 19% | -5% | -13%
CC(C)(C)SCC(=O)NN=C(c1ccccc1)c1ccccc1 | / | / | / | / | -15% | /
N#Cc1cccc(C(=O)N(Cc2cccs2)C2CC2)c1 | / | / | / | / | 25% | /
COc1ccc(NC(=O)CSc2ccc(F)cc2)cc1S(=O)(=O)N1CCCCC1 | 17% | -16% | 5% | 38% | -3% | -13%
C=CCNc1nc(-c2ccccn2)nnc1-c1ccccc1 | 47% | ? | 0.89µM* | 46% | 0%[57.4 µM] | 35µM*
Cc1ccc2c(c1)N(CC(=O)Nc1ccccc1C(F)(F)F)C(=O)c1cccnc1O2 | -8%[59 µM] | / | 4% | 11% | -25% | -4%
COc1cccc(NC(=O)c2cc3cc(OC)ccc3n2C)c1 | / | / | / | / | 0% | /
COc1ccc(CC(=O)Nc2cccc3ccc(C)nc23)cc1 | / | / | / | / | 11% | /
O=C(CCS(=O)(=O)c1ccc(Br)cc1)NC1CCCC1 | 45µM* | 10% | 50µM* | -28% | 0% | 50µM*
CCC(C)N1CCN(C(=O)c2cc(OC)cc(OC)c2)CC1 (stereo not drawn) | / | -22% | 79µM* | ? | ? | 20µM*
Oc1c(N=NC(=S)Nc2ccccc2F)c2ccccc2n1Cc1ccccc1Cl | 18µM* | 5% | ? | ? | -4% | 4µM*
COc1cc2c(cc1OC)CN(C1CCCN(Cc3c(O)cccc3OC)C1)CC2 (stereo not drawn) | / | / | / | / | 34% | /
CC1=C[C@@H](CN2CCN(CCO)CC2)[C@H](C(C)C)C[C@H]1Cc1nnc(Cc2c[nH]c3ccccc23)o1 | / | / | / | / | 6% | /
CCC(C)NC(=O)CN1C(=O)c2cccc3cccc1c23 (stereo not drawn) | 12% | 4% | -2% | 35% | -2% | -11%
COc1ccc2ccc(O)c(CN3CCN(S(=O)(=O)c4cc([N+](=O)[O-])ccc4C)CC3)c2c1 | 1.3µM* | / | -7% | 22% | -12% | -29%
N#CCCn1cc(-c2csc(NC3CC3)n2)c2ccccc21 | / | / | / | / | 14µM* | /
Nc1c(C(=O)Nc2c(Cl)cccc2Cl)sc2nc(-c3ccncc3)ccc12 | / | / | / | / | -1% | /
SMILES | G9a block | Sfp PPTase inh | BAZ2B inh | HP1b chromo inh | 12-LOX inh | JMJD2A Tudor
O=[N+]([O-])c1ccc(S(=O)(=O)NN=Cc2ccc3c(c2)OCO3)cc1 | / | / | / | 0% | -18% | -27%
COc1ccc(C(=O)N[C@H](C)c2onc(-c3ccc(F)cc3)c2C(=O)O)cc1 | / | / | / | / | 0%[176 µM] | /
CCCSc1ncc(Cl)c(C(=O)N2CCN(c3ccc(OC)cc3)CC2)n1 | 10µM* | / | 35µM* | -11% | -27% | ?
COc1ccc(C=NNC(=O)CCCCC(=O)NN=Cc2ccc(OC)cc2)cc1 | / | / | / | 40% | 2% | -15%
Fc1ccccc1CN1CCC(Cc2ccccc2)CC1 | / | -25% | ? | ? | ? | 0.89µM*
O=C(O)c1c2c(nc3ccc(S(=O)(=O)N4CCC(C(=O)NCc5ccccc5)CC4)cc13)CCCC2 | / | / | / | / | -58% | /
Cc1ccc(S(=O)(=O)N2CCCC2C(=O)Nc2ccc(Br)cc2)cc1 (stereo not drawn) | 17%[59 µM] | / | 7% | 64% | 0% | 0%
O=c1cc(-c2ccc(O)cc2)oc2cc(O)cc(O)c12 | 21%[59 µM] | 32µM*! | / | 15% | ? | -26%
CCOC(=O)c1c(NC(=O)CSc2nnc(-c3ccccc3C)n2C)sc(C(C)=O)c1C | ? | -16% | 50µM* | -17% | 0% | -31%
COc1ccc(N2CCN(C(=O)COc3ccccc3)CC2)cc1 | 45µM* | 11% | -13% | 13% | -8% | -28%
CCOC(=O)C1=C(C)OC(n2cccc2)=C(C#N)C1c1cc(OC)ccc1OC (stereo not drawn) | / | / | / | / | -3% | /
Cc1ccccc1CS(=O)(=O)c1nnc([C@H](CC(C)C)NC(=O)OC(C)(C)C)o1 | 35µM* | 22µM* | 5% | 21% | 24% | -24%
CC1CCCN(C(=S)SCC(=O)c2cc(Br)cc(Br)c2O)C1 (stereo not drawn) | ? | ? | ? | -5% | 6.3µM* | -27%
O=C(CSCc1ccccc1Cl)Nc1ccc(C(=O)O)cc1 | 11%[0.501 µM] | 28% | 3% | 29% | -2% | -9%
Cn1ccnc1CN1CCOC[C@H]1c1ncc(-c2cccc(Cl)c2)[nH]1 | / | / | / | / | 62%[176 µM] | /
O=C(NC(=S)NCc1cccnc1)c1ccccc1F | ? | 4% | -13% | 50% | ? | -4%
CCc1sc(C(=O)N(CCCOC)c2c(N)n(CC(C)C)c(=O)[nH]c2=O)cc1C | 0.79µM* | / | -5% | 30% | 0% | -7%
Cc1ccccc1S(=O)(=O)NC1OC(=O)C(Oc2ccccc2)=C1Br (stereo not drawn) | 50µM* | -2% | ? | 12% | ? | -20%
Cc1[nH]n(-c2ccccc2)c(=O)c1/C=N/n1c(C)nc2ccccc2c1=O | 3.2µM* | -19% | 1% | 33% | -20% | -11%[57.1 µM]
CCCc1ncncc1C(=O)N1CCCC2(CC1)CNC(=O)O2 (stereo not drawn) | / | / | / | / | 32% | /
CSc1ccc(C=NNc2ccc(S(=O)(=O)Nc3ccccc3C(=O)O)cc2[N+](=O)[O-])cc1 | / | / | / | 20µM* | ? | 20µM*
CC(C)(O)C#Cc1ccc(C2NCCS2)cc1 (stereo not drawn) | / | / | / | / | -21% | /
CN(C)c1ccc(NC(=O)CCn2c(=S)oc3ccccc32)cc1 | ? | 1% | 25µM* | -2% | -9% | ?
Cc1ccccc1OCCNc1cc(N2CCN(CCO)CC2)ccc1[N+](=O)[O-] | ? | -26% | 32µM* | ? | -18% | ?

Assay outcomes deposited in PubChem BioAssay by National Center for Advancing Translational Sciences (NCATS).
